Compound activity (PubChem BioAssay)
This is a sample that favours compounds with a hit; in the whole collection about 19% have one here.
AMA1-RON2 inh: qHTS for Inhibitors of AMA1-RON; Towards Development of Antimalarial Drug Lead: Primary Screen | Plasmodium falciparum AMA1 (3D7) - RON2 peptide interaction | AlphaScreen AMA1-biotinylated RON2 peptide binding | Potency, µM (series often up to 58.2 µM), for inactives: at the top dose activity change, negative = inhibition, most hits filed as inhibitors | 360,000 tested, 0.2% active | AID 720542, 2013;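 also: potency is read from the fitted curve at half-maximal effect; 0% = vehicle wells and -100% = peptide control; nearly all actives have a fitted effect of over 45% in size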
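AMA1 (3D7) with his tag at 25 nM final met compounds first, then biotinylated RON2 peptide at 25 nM; detection used donor plus acceptor beads, 10 µg/mL apiece, read by AlphaScreen after 30 min at room temperature.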
Pf growth 48h: Primary qHTS for delayed death inhibitors of the malarial parasite plastid, 48 hour incubation | P. falciparum luciferase growth in erythrocytes, 48 h | Potency, µM (series often up to 28.7 µM), inactives show top-dose activity change, negative = inhibition, hits mostly inhibitors | 310,000 tested, 5.9% active; also: potency is read from the fitted curve at half-maximal effect; % is scaled to controls: 0 for no effect and ±100 for the full control effect
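Parasite viability was followed by luminescence of a genomically integrated firefly luciferase. Cultures held 0.1% parasitemia at 2% hematocrit (final), incubated under 5% CO2 at 37 C.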
SARS PLpro yeast: qHTS of Yeast-based Assay for SARS-CoV PLP; AID 485353, 2010; Potency, µM (top dose mostly 32.9 µM), for the others: at the top dose activity, positive = growth rescue, actives largely listed as activators; S. cerevisiae expressing SARS-CoV PLpro, growth rescue; 330,000 tested, 0.19% active; calls by dose curve; also: potency is read from the fitted curve at half-maximal effect; 0% is about no effect; nearly all actives have a fitted effect of over 55% in size
Cycloheximide cs: Cycloheximide Counterscreen for Small Molecule Inhibitors of Shiga Toxin | cell reporter, cycloheximide protein synthesis inhibition counterscreen | max response, % | 300,000 tested, 12% active; in the data active = max response mostly above about 13%, no sharp cut-off; inactive = mostly below about 14%; also: read at 38.3 µM for the half of the compounds with a filed dose; 0% is about no effect
Pf growth 96h: Primary qHTS for delayed death inhibitors of the malarial parasite plastid, 96 hour incubation | P. falciparum luciferase reporter growth, 96 h | Potency, µM (highest dose often 28.7 µM), inactives show at the highest dose activity change, negative = inhibition, most hits filed as inhibitors | 320,000 tested, 6.9% active | AID 504834, 2011; also: potency is read from the fitted curve at half-maximal effect; % is scaled to controls: 0 for no effect and ±100 for the full control effect
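Two-generation exposure (96 h) targets delayed-death phenotype. Reporter parasites carrying integrated firefly luciferase, in red cells at 2% hematocrit and 0.05% parasitemia final, kept at 37 C, 5% CO2; luminescence loss indicates inhibition.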
Shiga inhibitor: A qHTS for Small Molecule Inhibitors of Shiga Toxin | Vero cells, Shiga toxin protein synthesis inhibition reporter | inhibition, % at 38.7 µM | 290,000 tested, 9.2% active | AID 2315, 2010; in the data active = inhibition mostly above about 28%, no sharp cut-off; inactive = mostly below about 43%; also: 0% is about no effect
Numbers without * were called inactive; ? = inconclusive; nt = no result shown; [ ] = remark or other dose. Unless noted, calls follow the shape of the dose curve; as a rule, active = well fitted curve in the direction sought with a large enough effect; inconclusive = small, poorly fitted or top-dose-only effect, or another doubt; inactive = no such curve, though single readings can be large; an effect the other way counts as inactive or inconclusive.

SMILES | AMA1-RON2 inh | Pf growth 48h | SARS PLpro yeast | Cycloheximide cs | Pf growth 96h | Shiga inhibitor
O=C(CSc1nnc(-c2ccco2)n1Cc1ccco1)Nc1ccccc1 | -6% | 10% | 0% | -2 | ? | -2
COc1ccccc1-c1coc2cc(OC(=O)/C=C/c3ccccc3)ccc2c1=O | -9% | 38% | -8% | -4 | ? | -5
O=C(Cc1c(F)cccc1Cl)NCCc1c[nH]c2ccccc12 | 0% | -21% | -1% | -2 | -13% | 2
O=C(CCC(=O)c1ccccc1)Nc1ccccc1 | -9% | nt | nt | nt | nt | nt
COc1ccc(N(C)C(=O)c2cc3c(s2)-c2ccccc2S(=O)(=O)C3)cc1 | -20% | 2.9µM* | 0% | 8 | ? | 3
O=C(c1ccccc1Oc1ccccc1)N1CCN(c2ccccc2)CC1 | -4% | ? | -13% | 6 | 15µM* | 9
CC(NCc1ccc(F)cc1)C(=O)NC1CCCCC1 (centres undefined) | -1% | 24% | 0% | 7.1* | -6% | 53*
COc1ccc(CNC(=O)CC2C[C@H](C(=O)N3CCOCC3)[C@@]3(CCC4CCCC4)c4[nH]c5ccccc5c4CCN3C2=O)cc1OC (some centres undefined) | 3% | nt | ? | nt | nt | nt
O=C(COC(=O)Cc1cn2ccsc2n1)Nc1nc2ccccc2s1 | -8% | 12% | -9% | 16 | ? | 20
CCOc1ccc(CNCc2ccccc2Cl)cc1 | 2% | 30% | 0% | 32* | -21% | 51*
CCCn1c(SCC(=O)c2cc(OC)ccc2OC)nc2c1c(=O)n(C)c(=O)n2C | -5% | 9% | 5% | -8 | 11% | -8
Cc1ccc(/C=C/C(O)=C2/C(=O)N(C)C3(C)CC2c2ccccc2O3)cc1 (centres undefined) | 14% | 12µM* | -22% | 2 | 12% | -11
CN(C)c1ccc(/C=C(\C#N)C(=O)Nc2nc3c(s2)CCN(Cc2ccccc2)C3)cc1 | 10% | nt | 2% | -3 | -14% | -24
O=C(C1=C(O)/C(=C/c2ccc(O)cc2)CCC1)C(F)(F)F | 9% | 16% | -56% | 30* | 3% | 44*
c1cncc(N=c2scc(-c3cccc4ccccc34)n2CCCn2ccnc2)c1 | 11%[2.32 µM] | 9.3µM* | 8% | -5 | 9.3µM* | -18
CCCCn1c(SCC(=O)N2CCC(C)CC2)nc2ccsc2c1=O | 25% | 12µM* | 2% | 10 | -44% | -7
CCCCn1nc(C(=O)NNC(=O)c2ccncc2)c2ccccc2c1=O | 33% | 12% | ? | 40* | ? | 20*
CCOc1ccc2nc(N3C(=O)/C(=C/c4ccc(Cl)cc4)NC3=S)sc2c1 | 15% | 11% | -3% | 13* | ? | 2
COc1cc(OC)cc(C(=O)Nc2ccc(N3CCN(C(=O)c4cccs4)CC3)cc2)c1 | -19% | ? | 27% | -2 | 8% | -23
COc1ccc(-c2cc(C(F)(F)F)nc(N3CCN(Cc4ccccc4)CC3)n2)cc1OC | -3% | 10µM* | 3% | -2 | 69% | -13
Nc1c(Cl)ncnc1N/N=C/c1ccncc1 | 6% | -14% | -1% | 12 | 0% | -4
COc1cccc(Nc2nnc(SCC3CCCCO3)s2)c1 (centres undefined) | -7% | 7% | -7% | 53* | ? | 53*
COc1ccc(-c2noc(-c3cccnc3)n2)cc1OC | 5% | 186% | -2% | 17* | 119% | 52*
CCOC(=O)N1CCC(N2Cc3cccc(C(=O)NCc4ccccc4OC)c3C2=O)CC1 | 0% | 13µM* | 19% | 1 | 1% | 2
CN(C)S(=O)(=O)c1cccc(NC(=O)CNc2cccc(S(=O)(=O)N3CCCCC3)c2)c1 | -9% | nt | nt | nt | nt | nt
SMILES | AMA1-RON2 inh | Pf growth 48h | SARS PLpro yeast | Cycloheximide cs | Pf growth 96h | Shiga inhibitor
COC(=O)c1ccc(COC(=O)c2ccc(-n3cnnn3)cc2)o1 | ? | ? | 4% | 4 | ? | 16
CCc1ccc(N(CC(=O)Nc2ccccc2C(=O)N2CCOCC2)S(C)(=O)=O)cc1 | -9%[2.32 µM] | -8% | 9% | 1 | 15% | 18
CCN1CCN(CCCNC(=O)c2cc3cc4ccc(OC)cc4nc3o2)CC1 | 10% | 13µM* | -3% | -5 | 45% | -22
O=C(CN(Cc1ccccc1)C(=O)CNS(=O)(=O)c1ccc(F)cc1)NCc1ccco1 | -9% | 15% | 0% | -4 | 15% | -12
COc1ccc(CCCNC(=O)C2Cc3c(-c4ccc(NC(C)=O)cc4)ccnc3O2)cc1 (centres undefined) | -5% | nt | nt | nt | nt | nt
COC(=O)C(C)NC(=O)c1ccc(C(C)(C)C)cc1 (centres undefined) | 0% | 41% | 5% | 31* | 17% | 77*
Cc1ccc(NC(=O)c2cccc3c2C(=O)N(C2CCCCC2)C3)c(C)c1 | 16% | ? | -7% | -7 | ? | 22
CCCCCCSc1ncc(C#N)c(N)n1 | 13% | 29% | 0% | 29* | -26% | 37*
O=C1NC(=O)C(=Cc2ccc3c(c2)OCO3)C(=O)N1 | nt | 10% | 0% | 12 | 9.3µM* | 6
O=C(Nc1cccnc1)c1ccc(Cl)c(S(=O)(=O)N2CCCC2)c1 | -3% | ? | -4% | 11 | 24% | 14
O=C(Cc1ccccc1)Nc1ccc2c(c1)OC1(CCCC1)O2 | -28% | 126% | -13% | nt | 141% | nt
Fc1ccc(-c2nn(-c3ccccc3)cc2CNCc2ccccc2)cc1 | -28% | ? | -1% | -3 | 16% | -5
O=[N+]([O-])c1ccc(COn2nnc3ccccc32)cc1 | -4% | 21% | 1% | 14* | 39% | 45
O=C(/C=C/c1cccs1)c1ccc(NC(=O)c2ccccc2F)cc1 | 22% | 48% | 6% | 25* | 18% | 40*
COc1ccc([C@H]2CC(=O)C=C(c3cccc(Cl)c3O)C2)cc1OC | -11% | ? | -2% | nt | 9.3µM* | nt
COc1ccc(OC)c(/C=N/NC(=O)Cc2nc3ccccc3[nH]2)c1 | -3% | -12% | -9% | -1 | -18% | -10
C/C=C1\COC(C(=O)NCCCN2CCCC2=O)(C(F)(F)F)C=C1C=C(C)C (centres undefined) | 12% | nt | nt | 1 | nt | 18
COc1ccc(N=C2SC(CC(=O)Nc3ccccc3)C(=O)N2Cc2ccco2)cc1 (centres undefined) | -13% | ? | -27% | 9 | ? | 39*
c1coc(-c2ccnc3ncnn23)c1 | 0% | -12% | -1% | -4 | 11% | -2
O=C(O)CC(NC(=O)CC(c1ccccc1)c1ccccc1)c1cccc([N+](=O)[O-])c1 (centres undefined) | -3% | 19% | 1% | -1 | 2% | 0
Cc1cc(N2C(=O)C3C4C=CC(C4)C3C2=O)ccc1Br (centres undefined) | -23% | -7% | -6% | 1 | 12µM* | -4
Cc1cc(C(=O)N(NC(=O)C(C)C)c2ccccc2)cs1 | 2% | -12% | 3% | -1 | 8.3µM* | 19
CCCN(CCC)CC(O)Cn1cc(/C=C/C(=O)c2cccs2)c2ccccc21 (centres undefined) | 7% | 7.4µM* | -8% | -1 | 2% | -6
